Consider 25 compounds from PubChem BioAssay (NCI).

Common to all, as to experiment: NCI-60 one-dose screen, 48 h (100 = growth as untreated, 0 = no growth, -100 = all killed)
Settings in all cases: 10 µM unless noted

Experiment [1] has as its system NCI-H23 lung.
The subject of experiment [2] is NCI-H226 lung.
The test system of experiment [3] is NCI-H322M lung.
The subject of experiment [4] is HOP-62 NSCLC.
The test system of experiment [5] is NCI-H460 lung.
In experiment [6] the test system is HOP-92 NSCLC.
Experiment [7] relates to NCI-H522 lung.
In experiment [8] the test system is A549/ATCC NSCLC.
The test system of experiment [9] is 786-0 renal.
Experiment [10] concerns COLO 205 colon.

The panel holds about 83,000 compounds, 20% with a hit somewhere; the sample as a whole holds those more often.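 Testing used 96-well plates and a 48-hour single-concentration exposure. Example: -40 means 40% of the starting cells died.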 A number with no mark means an inactive call. Active and inactive are the calls of the source. How the source made its calls: active means growth percent below 10; inactive means the rest.

Consider `O=C(CC1(O)C(=O)N(Cc2ccccc2)c2ccc(F)cc21)c1ccc(C(=O)NCC2CCC3(CC2)OOC2(CCCCC2)OO3)cc1` (stereo not given), for which the growth in experiment [1] is -70.8% (active); in experiment [2], -43.2% (active); in experiment [3], 50.1%; in experiment [4], -56.6% (active); in experiment [5] it was -51.8% (active); in experiment [6], -71.8% (active). Further, the growth is -43.1% (active) in experiment [7], -52.4% (active) in [8], -67% (active) in experiment [9] and -63.3% (active) in [10].
On to `CCCC(=O)O[C@@H]1C[C@H]2C[C@@H](O[C@@H]3O[C@@H](C)[C@@H](O)[C@@H](O)[C@H]3OC)C[C@@H](C[C@@H](C)/C=C/C=C\C[C@@H]3O[C@@H](C[C@@H]3C)[C@@H](O)C[C@H]3C[C@@]1(O)C(=O)O3)O2`, for which the growth in experiment [1] was 25.9%; in [2] it was 33.3%; in experiment [3], 88.4%; in experiment [4] it was 64.8%; in [5], 47.3%; in experiment [6], 91.6%. Further, the growth in experiment [7] is 21%; in [8], 46.4%; in [9], 76.6%; in [10] it was 39.4%.
With `O=C(NCCN1CC1)C(=O)NCCN1CC1`, the growth in experiment [1] is 90.5%; in [2], 87.4%; in experiment [3], 102%; in experiment [4] it was 84.5%; in [5] it was 58%; in experiment [6] it was 103%. In addition, the growth is 62.7% in experiment [7], 75.3% in experiment [8], 98.3% in experiment [9] and 88.7% in experiment [10].
For `[Cl][Hg][n]1c(-c2ccco2)nc2ccccc21`, the growth is 99% in experiment [1]; 97.5% in [2]; 98.8% in experiment [3]; 115% in [4]; 96.4% in experiment [5]; 116% in experiment [6]. The growth in [7] is 85.7%; in experiment [8], 100%; in experiment [9] it was 107%; in experiment [10], 121%.
Turning to `Clc1ccc(CO/N=C(\Cn2ccnc2)c2ccc(Cl)cc2Cl)c(Cl)c1`, the growth in [1] was -16.5% (active); in [2] it was -8.01% (active); in experiment [3] it was 21.6%; in [4] it was 107%; in [5], -32.5% (active); in experiment [6], -31.9% (active). Further, the growth in [7] was -45.2% (active); in experiment [8], 7.85% (active); in experiment [9], -45.3% (active); in experiment [10], 105%.
Regarding `CC(=O)O[C@H](C[C@H](C(C)C)N(C)C(=O)[C@@H](NC(=O)[C@H]1CCCCN1C)C(C)C)c1nc(C(=O)N[C@@H](Cc2ccccc2)C[C@H](C)C(=O)O)c(C)s1`, the growth in experiment [1] was 35.9%; in [2], 52.6%; in [3] it was 52.8%; in experiment [4] it was 32.1%; in [5] it was 7.72% (active); in [6] it was 25.6%. In addition, the growth in [7] is -4.18% (active); in [8] it was 11.9%; in experiment [9], 26.1%; in experiment [10], -62.6% (active).
As to `COC(=O)CC12CC(NC(=O)c3csc([C@@H](C[C@H](C(C)C)N(C)C(=O)[C@@H](NC(=O)[C@H]4CCCCN4C)C(C)C)OC(C)=O)n3)(C1)C2`, the growth in [1] is 21.3%; in [2] it was 23.1%; in experiment [3] it was 43%; in experiment [4], 6.8% (active); in experiment [5], 7.76% (active); in [6], 35.7%. The growth was 10.8% in experiment [7], 18% in experiment [8], 12% in experiment [9] and -54.7% (active) in experiment [10].
Regarding `Nc1ccc2c(c1)Cc1cc(Br)ccc1-2`, the growth was 90.5% in experiment [1]; 95.4% in experiment [2]; 105% in experiment [3]; 101% in experiment [4]; 104% in experiment [5]; 78% in [6]. The growth is 107% in experiment [7], 100% in experiment [8], 108% in experiment [9] and 117% in experiment [10].
Consider `C[n+]1c(/C=C/c2ccc(N(CCCl)CCCl)cc2)sc2ccccc21`, for which the growth in [1] is 44.9%; in experiment [2], 73.7%; in experiment [3] it was 95%; in experiment [4] it was 52.2%; in [5], 20.7%; in experiment [6], 61.9%. For the same compound, the growth in experiment [7] was 16.4%; in [8], 40.2%; in [9] it was 50.3%; in [10] it was 32.2%.
Turning to `CCC1(C)CC(CCNCc2ccccc2O)(c2ccc(C)cc2)CCO1` (stereo not given), the growth in experiment [1] is 101%; in experiment [2], 107%; in [3], 108%; in experiment [4], 108%; in experiment [5] it was 102%; in [6], 105%. Also, the growth in [7] is 108%; in [8] it was 101%; in experiment [9] it was 101%; in [10], 115%.
For the compound `O=P1(NCCCl)OCCCN1CCCl` (stereo not given), the growth in experiment [1] was 107%; in [2] it was 109%; in [3] it was 106%; in [4], 108%; in experiment [5], 109%; in [6], 97.4%. Besides, the growth in experiment [7] is 99.5%; in experiment [8], 121%; in [9], 93.5%; in [10], 112%.
For `N#CC1C(C#N)C2CCC1C1C2N1c1ccccc1` (stereo not given), the growth in experiment [1] is 117%; in [2] it was 101%; in experiment [3], 92.3%; in experiment [4] it was 97.4%; in experiment [5], 108%; in [6] it was 74.5%. Further, the growth in experiment [7] was 108%; in experiment [8], 126%; in experiment [9], 107%; in experiment [10] it was 103%.
Turning to `O=C(O)c1c(Cl)n(Cc2ccc(O)cc2)c2ccc(O)cc12`, the growth is 113% in experiment [1]; 97.2% in experiment [2]; 96.3% in experiment [3]; 93.7% in experiment [4]; 106% in experiment [5]; 65% in [6]. Besides, the growth in experiment [7] is 83.4%; in experiment [8] it was 103%; in experiment [9], 108%; in experiment [10], 110%.
For the compound `Cn1cc(-c2csc(-c3cn(CCCCN4CCCCC4)c4ccccc34)n2)c2cccnc21`, the growth in experiment [1] is 42.7%; in [2], 68.2%; in experiment [3], 88.2%; in experiment [4] it was 51.6%; in experiment [5], -44.9% (active); in [6], 46.3%. The growth in experiment [7] is 48%; in experiment [8], -47.1% (active); in [9], -85.1% (active); in experiment [10], -73.7% (active).
In the case of `CC[C@H](C)[C@H](NC(=O)[C@H]1CCCCN1C)C(=O)N(C)[C@H](CCc1nc(C(=O)N[C@@H](Cc2ccccc2)C[C@H](C)C(=O)OC)cs1)C(C)C`, the growth in experiment [1] is 31%; in experiment [2], 28.6%; in experiment [3] it was 40.9%; in experiment [4], 14.3%; in [5], 6.43% (active); in experiment [6], 12.9%. In addition, the growth is -14.6% (active) in experiment [7], 17% in experiment [8], 7.3% (active) in experiment [9] and -64.1% (active) in experiment [10].
On to `CC[C@H](C)[C@H](NC(=O)[C@H]1CCCCN1C)C(=O)N(C)[C@H](C[C@@H](OC(C)=O)c1cccc(C(=O)N[C@@H](Cc2ccccc2)C[C@H](C)C(=O)O)n1)C(C)C`, for which the growth in experiment [1] is 24.3%; in [2] it was 19.7%; in experiment [3], 45.2%; in experiment [4], 1.64% (active); in experiment [5] it was 7.49% (active); in experiment [6] it was 37%. The growth in [7] is -12.8% (active); in [8], 11.4%; in [9] it was 23.1%; in experiment [10], -66.1% (active).
For `CC(=O)OCC1O[C@@H]([S-])C(OC(C)=O)[C@H](OC(C)=O)[C@@H]1OC(C)=O.[Au+].c1ccc(CN2[CH-]N(Cc3ccccc3)C(c3ccccc3)=C2c2ccccc2)cc1`, the growth in experiment [1] is 28.5%; in experiment [2], 72.5%; in experiment [3], 82.7%; in experiment [4] it was 92.8%; in [5], 62%; in experiment [6] it was -7.44% (active). Also, the growth in experiment [7] is -47.6% (active); in experiment [8] it was 76.3%; in experiment [9] it was 40.1%; in experiment [10], 13.8%.
Turning to `Clc1cccc(NCOOC2(OOCNc3cccc(Cl)c3)CCCCCC2)c1`, the growth in [1] is 69%; in experiment [2], 102%; in experiment [3] it was 96.2%; in experiment [4], 87.4%; in experiment [5] it was 102%; in experiment [6], 57.5%. The growth is 81.6% in [7], 92.8% in [8], 47.3% in [9] and 113% in experiment [10].
Consider `C=CCCCCCCCCC(=O)[O-].C=CCCCCCCCCC(=O)[O-].[Zn+2]`, for which the growth in experiment [1] is 96.9%; in experiment [2], 115%; in experiment [3], 103%; in experiment [4] it was 119%; in experiment [5] it was 106%; in experiment [6], 72.5%. In addition, the growth in experiment [7] is 119%; in experiment [8] it was 101%; in experiment [9] it was 97.2%; in experiment [10], 127%.
`CCCCN(CCCC)P(=O)(Oc1ccccc1)Oc1ccccc1`: the growth was 53.7% in [1]; 73.9% in experiment [2]; 85.1% in experiment [3]; 85.8% in experiment [4]; 59.9% in experiment [5]; 48.3% in experiment [6]. Further, the growth in [7] is 37.9%; in experiment [8] it was 49%; in experiment [9] it was 75%; in experiment [10], 75.2%.
For the compound `C=CCc1cc2c(cc1OCC)OCO2`, the growth in [1] was 95.6%; in experiment [2], 99.3%; in [3], 114%; in experiment [4], 64.7%; in experiment [5], 102%; in [6], 81.1%. For the same compound, the growth was 74.5% in experiment [7], 88.9% in [8], 92.4% in experiment [9] and 108% in [10].
With `COC1CC2c3ccccc3C1C(C)=[N+]2C` (stereo not given), the growth is 89.3% in experiment [1]; 90.8% in experiment [2]; 99.5% in experiment [3]; 110% in [4]; 106% in experiment [5]; 98.7% in experiment [6]. Moreover, the growth was 79.8% in experiment [7], 96% in experiment [8], 98.9% in experiment [9] and 120% in experiment [10].
Regarding `CO[C@H](C(=O)O)[C@@H]1Cc2cc3cc(OC4CC(OC5CC(O)C(O)C(C)O5)C(O)C(C)O4)c(C)c(O)c3c(O)c2C(=O)[C@H]1OC1CC(OC2CC(OC3CC(C)(O)C(O)C(C)O3)C(O)C(C)O2)C(O)C(C)O1` (stereo not given in full), the growth in experiment [1] is -0.124% (active); in [2] it was 0.862% (active); in [3] it was 21.6%; in experiment [4], 20.7%; in [5], 11.2%; in [6] it was 24.7%. Besides, the growth in [7] is -3.78% (active); in [8], 13.7%; in experiment [9] it was 10.3%; in experiment [10] it was -12.5% (active).
As for `CN1CCC(c2c[nH]c3ccccc23)C1` (stereo not given), the growth is 88.9% in experiment [1]; 106% in experiment [2]; 118% in [3]; 84.3% in experiment [4]; 124% in experiment [5]; 92.9% in [6]. Also, the growth was 79.5% in experiment [7], 122% in [8], 99.3% in experiment [9] and 108% in experiment [10].
`CC1(C)C(C(=O)c2cn(CCCCF)c3ccccc23)C1(C)C`: the growth was 85.4% in [1]; 82.1% in experiment [2]; 112% in experiment [3]; 92.9% in [4]; 103% in [5]; 98% in experiment [6]. In addition, the growth in experiment [7] is 56.9%; in [8], 78.5%; in [9], 99.3%; in [10], 99.5%.
